# Like-named read-outs stand apart in the source and are kept apart here. Out of some 13,000 compounds screened, about 3,200 (25%) showed an effect of 50% or more. Some of the results follow.
# System: P. falciparum stage V gametocytes
# Parameters: BacTiter-Glo ATP luminescence viability of purified stage V gametocytes in 384-well plates, per cent inhibition versus DMSO
# Conditions: 48 h, 5 µM, inhibitor
Structure (SMILES),% Inhibition (% Inhibition) [%],% Inhibition [%]
Oc1ccc2c(c1CNC1CCCCC1)CCCC2 [TCMDC-137501],–,23.3
COc1cccc(/C=C/C(=O)NC2CCC(CN3CCC(c4c[nH]c5ccccc45)CC3)CC2)c1 (stereo not drawn) [TCMDC-139703],100.1,–
CS(=O)(=O)Nc1cccc(-c2cnc3[nH]cc(-c4cc(N)cc(C(=O)O)c4)c3c2)c1 [TCMDC-136220],–,11.92
Cc1cccc2[nH]c(-c3ccc(-c4cccc(NC(=O)c5cncn5C)c4)cc3)nc12 [TCMDC-137057],–,-16.54
O=C(/C=C/c1cccc2ccccc12)NC1CCC(CN2CCC(c3c[nH]c4ccccc34)CC2)CC1 (stereo not drawn) [TCMDC-139706],-11.81,–
Cc1ccc(C(NC(=O)C2CCCCC2)c2ccc3cccnc3c2O)cc1 (stereo not drawn) [TCMDC-123654],–,50.75
CNC(=O)c1ccc2nc(-c3ccc(-c4ccccc4)cc3)n(CC3CCN(CC4CCCC4)CC3)c2c1 [TCMDC-136523],–,25.32
c1ccc(Cn2nnnc2-c2cccc(Nc3ccnc4cc(-c5nccs5)ccc34)c2)cc1 [TCMDC-138337],–,1.923
O=C(CC(=O)Nc1cc(Cl)cc(Cl)c1)Nc1cc(Cl)cc(Cl)c1 [TCMDC-124303],–,1.845
Cc1cccc(-c2nc(Nc3ccncc3)c3cc(N(C)C)ccc3n2)n1 [TCMDC-135308],–,101.1
CC(C(=O)NC1CCN(c2ccnc(Nc3ccc(F)cc3)n2)C1)c1ccc(Cl)cc1 (stereo not drawn) [TCMDC-133596],–,19.11
CN(CCCNc1ccc(C(=O)Nc2ccc(C(F)(F)F)cc2)cc1[N+](=O)[O-])Cc1ccccc1 [TCMDC-125682],–,-31.17
C=CCOc1ccc(C(=O)Nc2nonc2-c2ccc(OC)c(OC)c2)cc1 [TCMDC-125178],–,71.05
Cc1nc2ccccc2n1C1CC2CCC(C1)N2Cc1nccn1-c1ccccc1 (stereo not drawn) [TCMDC-134167],–,-3.664
Clc1ccc(NC(=NCCCCCCCN=C(Nc2ccc(Cl)cc2)Nc2ccc(Cl)cc2)Nc2ccc(Cl)cc2)cc1 [TCMDC-137529],–,128.8
COCC(=O)N(Cc1cccc(-c2ccc(CNCCc3ccccc3)cc2)c1)C1CCN(Cc2ccccc2)CC1 [TCMDC-140536],–,103
OC(c1ccccc1)C1CN(Cc2ccccc2)CCC1(O)c1ccccc1 (stereo not drawn) [TCMDC-125518],–,-9.589

Structure (SMILES),% Inhibition (% Inhibition) [%],% Inhibition [%]
CC(C)CNCc1cccc(-c2ccc(CN(C(=O)NC3CCCCC3)C3CCN(Cc4ccccc4)CC3)cc2)c1 [TCMDC-140634],–,102.1
CC(C)(C)c1ccc(NC(=O)c2ccc(CN3CCCN(Cc4cccc(O)c4)CC3)cc2)cc1 [TCMDC-136433],–,-12.56
O=C(NCCCCN1CCC(O)(c2ccc(Cl)cc2)CC1)c1ccc(Br)cc1 [TCMDC-131982],–,-5.43
Cc1sc(NC(=O)c2ccc([N+](=O)[O-])cc2Cl)c(C(N)=O)c1C [TCMDC-125749],–,-6.756
CC1CCC2(CC1)N=C(N)N=C(N)N2OCc1cc2ccccc2c2ccccc12 (stereo not drawn) [TCMDC-131590],–,22.45
CC(=O)c1ccc2c(c1)CCN(CCC1CCC(NC(=O)c3cc4ccccc4[nH]3)CC1)CC2 (stereo not drawn) [TCMDC-139776],–,-25.73
CCOc1cc(Cc2cnc(N)nc2N)ccc1OC [TCMDC-137931],–,24.72
COc1ccc2ncc(F)c(CCN3CC(O)C(CNCc4ccc5oc(=O)ccc5c4)C3)c2n1 (stereo not drawn) [TCMDC-136499],–,11.09
Cc1cccc2nc(-c3cccc(-c4ccc(CNCCNC(=O)c5ccnn5C)cc4)c3)[nH]c12.O=C(O)C(F)(F)F [TCMDC-133007],–,31.89
O=C(/C=C/c1ccc(Cl)c(Cl)c1)NCCCCCN1CCC(CCNC(=O)Cc2ccc(Cl)cc2)CC1 [TCMDC-140001],–,60.19
Cc1cccc(OCC(=O)Nc2cccc(NC(=O)COc3cccc(C)c3)n2)c1 [TCMDC-123837],–,22.25
CCNC(=O)CCc1cccc(Br)c1 [TCMDC-137648],–,26.26
Cc1ccccc1Oc1ccc(Nc2ccnc(Nc3cccc(C(N)=O)c3)n2)cc1C(F)(F)F [TCMDC-138601],–,1.674
O=C(c1ccc([N+](=O)[O-])o1)N1CCC(c2cn(Cc3cccc(F)c3)c3ccccc23)CC1 [TCMDC-124804],–,44.33
CCOc1cc(CC)ccc1C1CCN(CCN2CCC(NC(=O)c3ccc(-c4ccc(C#N)cc4)cc3)CC2)CC1 [TCMDC-138829],–,12.51
O=C(/C=C/c1ccc(Cl)c(Cl)c1)NCCCCCN1CCC(NC(=O)Nc2cccc(Cl)c2F)CC1 [TCMDC-135721],–,-53.7

# Source: paper PMC4552634, “A New Set of Chemical Starting Points with Plasmodium falciparum Transmission-Blocking Potential for Antimalarial Drug Discovery” (PLoS ONE, 2015)
